According to PubChem BioAssay (NCATS):
Inconclusive results are not listed. A call without a number means that no potency is given here. Active and inactive are the calls of the source. The call rests on the fitted dose curve; in most records, active means well fitted curve in the direction sought with a large enough effect; inconclusive means small, poorly fitted or top-dose-only effect, or another doubt; inactive means no such curve, though single readings can be large; an effect the other way counts as inactive or inconclusive.

system: Zika virus NS2B-NS3 protease; assay: Primary screen GU AMC qHTS for Zika virus inhibitors (AID 1347154); conditions: Zika NS2B-NS3 unlinked protease, AMC fluorogenic substrate; series mostly up to 54.1 µM; further: nearly all actives have a fitted effect of over 70% in size
Summary of the method: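 Unlinked Zika NS2B hydrophilic domain/NS3 protease domain noncovalent complex (25 nM final) in 10 mM Tris-HCl pH 8.0, 0.01% Tween 20, with AMC peptide substrate. Fluorescence (ex 340, em 450 nm) change over 15 min, room temperature; percent inhibition fitted to 4-parameter Hill equation.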

SMILES	Potency
O=C(Nc1ccc(F)c(C(F)(F)F)c1)Nc1nnc(-c2ccncc2)s1	inactive
Clc1ccc(Nc2nnc(Cc3ccncc3)c3ccccc23)cc1	inactive
CCCS(=O)(=O)Nc1ccc(F)c(C(=O)c2c[nH]c3ncc(Cl)cc23)c1F	inactive
CC1(C)CNc2cc(NC(=O)c3cccnc3NCc3ccncc3)ccc21	inactive
CC(C)OC(=O)C1=CN(C(=O)c2ccc(F)c(F)c2)CC(C)(C)c2c1[nH]c1ccccc21	inactive
Cc1cnc(Nc2ccc(OCCN3CCCC3)cc2)nc1Nc1cccc(S(=O)(=O)NC(C)(C)C)c1	inactive
CN(C(=O)c1ccc(F)cc1C(F)(F)F)C1CCN(c2nnc(-c3ccnn3C)c3ccccc23)CC1	inactive
COc1cc(F)c(F)c(Nc2ccc(I)cc2F)c1NS(=O)(=O)C1(C[C@H](O)CO)CC1	inactive
CC[C@@H](C)[C@H](NC(=O)[C@H](CC1CCCCC1)NC(=O)c1ccno1)C(=O)N1CCC2(CCc3ccccc32)CC1	inactive
CC(C)(N)C(=O)N[C@H](COCc1ccccc1)C(=O)N1CCC2(CC1)CN(S(C)(=O)=O)c1ccccc12	inactive
CCc1cc(Nc2nccc(-c3c(-c4ccc(OC)c(C(=O)Nc5c(F)cccc5F)c4)nc4ccccn34)n2)c(OC)cc1N1CCC(N2CCN(S(C)(=O)=O)CC2)CC1	inactive
COc1nc(-c2ccc3c(c2)OCO3)n(-c2ccc(NC(=O)CSc3ccccc3)cc2)n1	inactive

system: Zika virus NS2B-NS3 protease (unlinked complex); assay: Primary screen GU Rhodamine qHTS for Zika virus inhibitors: Unlinked NS2B-NS3 protease assay (AID 1347159); conditions: Recombinant ZIKV NS2B-NS3 protease, Rhodamine110 substrate fluorescence; series mostly up to 107 µM; further: nearly all actives have a fitted effect of over 60% in size; further: potency means the concentration at half of the fitted maximal effect
Summary of the method: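 Noncovalent NS2B hydrophilic domain–NS3 protease domain complex (25 nM) preincubated 15 min at room temperature with compounds (up to 114 microM) in 10 mM Tris-HCl pH 8.0, 0.01% Tween 20; 1.5 microM Rhodamine110 substrate added, fluorescence change over 15 min fitted to Hill equation.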

SMILES	Potency
O=c1[nH]c(-c2ccc(C(F)(F)F)cc2)nc2c1CSCC2	inactive
Cc1cc(Nc2nc(N[C@@H](C)c3ncc(F)cn3)ncc2Cl)n[nH]1	inactive
COc1cc(Oc2ccnc3cc(OC)c(OC)cc23)ccc1NC(=O)NC(C)c1nccs1 (stereo unspecified)	inactive
O=C1CCCC2=C1C(c1[nH]ncc1Cl)N=C(Nc1nc3ccccc3o1)N2 (stereo unspecified)	inactive
CN(C)C(=O)c1ccc(S(=O)(=O)c2ccc(NC(=O)[C@@](C)(O)C(F)(F)F)c(Cl)c2)cc1	inactive
CN(C)c1ccc(Nc2nc(N)n(C(=O)c3c(F)cccc3F)n2)cc1	inactive
Cc1ccnc(NS(=O)(=O)c2ccc(NC(=O)Nc3ccc(S(=O)(=O)Nc4nccc(C)n4)cc3)cc2)n1	inactive
CNC(=O)c1ccc(C)c(-n2c(C)cc(OCc3ccc(F)cc3F)c(Br)c2=O)c1	inactive
Cc1csc(NC(=O)c2sc3nc4c(c(C(F)(F)F)c3c2N)CCC4)n1	inactive
COc1ccc(CCN2CCN(CCCc3ccccc3)CC2)cc1OC	inactive
COc1ccccc1[C@H](c1cccc2ccccc12)[C@@](C)(C#N)C(=O)N1CCC(c2cccc(C(F)(F)F)c2)CC1	inactive
CC1(C)Cc2c(-c3ccccc3)c(-c3ccc(Cl)cc3)c(CC(=O)O)n2C1	10 µM (active)
N#CC[C@H](C1CCCC1)n1cc(-c2ncnc3[nH]ccc23)cn1	inactive
S=C(NCc1ccc2c(c1)OCO2)N1CCN(c2ncnc3c2oc2ccccc23)CC1	inactive
C[C@@H]1CN(Cc2ccc(F)cc2)[C@@H](C)CN1C(=O)c1cc2c(C(=O)C(=O)N(C)C)cn(C)c2cc1Cl	inactive
O=C(Nc1ccc(F)c(C(F)(F)F)c1)Nc1nnc(-c2ccncc2)s1	8.91 µM (active)
Cn1cc(-c2ccc3nnc(C(F)(F)c4ccc5ncccc5c4)n3n2)cn1	inactive
CCCS(=O)(=O)Nc1ccc(F)c(C(=O)c2c[nH]c3ncc(Cl)cc23)c1F	inactive
CC1(C)CNc2cc(NC(=O)c3cccnc3NCc3ccncc3)ccc21	inactive
CCOc1cc(C(=O)Nc2ccc(Cl)c(-c3nc4ccccc4[nH]3)c2)cc(OCC)c1OCC	inactive
CC(C)OC(=O)C1=CN(C(=O)c2ccc(F)c(F)c2)CC(C)(C)c2c1[nH]c1ccccc21	inactive
COc1c(Cl)cc2c([nH]c3cnccc32)c1NC(=O)c1cccnc1C	inactive
Cc1cnc(Nc2ccc(OCCN3CCCC3)cc2)nc1Nc1cccc(S(=O)(=O)NC(C)(C)C)c1	inactive
CN(C(=O)c1ccc(F)cc1C(F)(F)F)C1CCN(c2nnc(-c3ccnn3C)c3ccccc23)CC1	inactive
CC(C)(N)C(=O)N[C@H](COCc1ccccc1)C(=O)N1CCC2(CC1)CN(S(C)(=O)=O)c1ccccc12	inactive
CCc1cc(Nc2nccc(-c3c(-c4ccc(OC)c(C(=O)Nc5c(F)cccc5F)c4)nc4ccccn34)n2)c(OC)cc1N1CCC(N2CCN(S(C)(=O)=O)CC2)CC1	inactive
COc1nc(-c2ccc3c(c2)OCO3)n(-c2ccc(NC(=O)CSc3ccccc3)cc2)n1	inactive

system: Zika virus NS2B-NS3 protease (linked construct); assay: Primary screen NINDS Rhodamine qHTS for Zika virus inhibitors (AID 1347160); conditions: purified NS2B-NS3 protease, Rhodamine110 substrate fluorescence; series mostly up to 57.1 µM; further: nearly all actives have a fitted effect of over 55% in size; further: potency means the concentration at half of the fitted maximal effect
Summary of the method: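 Purified linked NS2B-NS3 protease (NS2B hydrophilic domain joined to NS3 protease by flexible linker), 25 nM in 10 mM Tris-HCl pH 8.0, 0.01% Tween 20. Compounds titrated, 15 min preincubation at room temperature; 1.5 microM Rhodamine110 substrate, FITC fluorescence change over 15 min.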

SMILES	Potency
O=c1[nH]c(-c2ccc(C(F)(F)F)cc2)nc2c1CSCC2	inactive
Cc1n[nH]c(C)c1Cc1sc2c(c1C(=O)N1C[C@H](O)CO1)c(=O)n(C)c(=O)n2CC(C)C	inactive
Cc1cc(Nc2nc(N[C@@H](C)c3ncc(F)cn3)ncc2Cl)n[nH]1	inactive
C[C@H](NC(=O)Cc1cc(F)cc(F)c1)C(=O)N[C@@H]1C(=O)N(C)c2ccccc2-c2ccccc21	inactive
COc1cc(Oc2ccnc3cc(OC)c(OC)cc23)ccc1NC(=O)NC(C)c1nccs1 (stereo unspecified)	inactive
O=C1CCCC2=C1C(c1[nH]ncc1Cl)N=C(Nc1nc3ccccc3o1)N2 (stereo unspecified)	inactive
CN(C)C(=O)c1ccc(S(=O)(=O)c2ccc(NC(=O)[C@@](C)(O)C(F)(F)F)c(Cl)c2)cc1	inactive
CN(C)c1ccc(Nc2nc(N)n(C(=O)c3c(F)cccc3F)n2)cc1	inactive
O=C(Nc1cccnc1)N1CCC(Cc2cccc(Oc3ccc(C(F)(F)F)cn3)c2)CC1	inactive
CC[C@H](Nc1ncnc2nc[nH]c12)c1nc2cccc(F)c2c(=O)n1-c1ccccc1	inactive
CNC(=O)c1ccc(C)c(-n2c(C)cc(OCc3ccc(F)cc3F)c(Br)c2=O)c1	inactive
Cc1csc(NC(=O)c2sc3nc4c(c(C(F)(F)F)c3c2N)CCC4)n1	inactive
COc1ccc(CCN2CCN(CCCc3ccccc3)CC2)cc1OC	inactive
COc1ccccc1[C@H](c1cccc2ccccc12)[C@@](C)(C#N)C(=O)N1CCC(c2cccc(C(F)(F)F)c2)CC1	inactive
N#CC[C@H](C1CCCC1)n1cc(-c2ncnc3[nH]ccc23)cn1	inactive
S=C(NCc1ccc2c(c1)OCO2)N1CCN(c2ncnc3c2oc2ccccc23)CC1	inactive

SMILES	Potency
C[C@@H]1CN(Cc2ccc(F)cc2)[C@@H](C)CN1C(=O)c1cc2c(C(=O)C(=O)N(C)C)cn(C)c2cc1Cl	inactive
O=C(Nc1ccc(F)c(C(F)(F)F)c1)Nc1nnc(-c2ccncc2)s1	2.82 µM (active)
Clc1ccc(Nc2nnc(Cc3ccncc3)c3ccccc23)cc1	inactive
Cn1cc(-c2ccc3nnc(C(F)(F)c4ccc5ncccc5c4)n3n2)cn1	inactive
CCCS(=O)(=O)Nc1ccc(F)c(C(=O)c2c[nH]c3ncc(Cl)cc23)c1F	inactive
CC1(C)CNc2cc(NC(=O)c3cccnc3NCc3ccncc3)ccc21	inactive
CCOc1cc(C(=O)Nc2ccc(Cl)c(-c3nc4ccccc4[nH]3)c2)cc(OCC)c1OCC	inactive
CC(C)OC(=O)C1=CN(C(=O)c2ccc(F)c(F)c2)CC(C)(C)c2c1[nH]c1ccccc21	inactive
COc1c(Cl)cc2c([nH]c3cnccc32)c1NC(=O)c1cccnc1C	inactive
Cc1cnc(Nc2ccc(OCCN3CCCC3)cc2)nc1Nc1cccc(S(=O)(=O)NC(C)(C)C)c1	inactive
CN(C(=O)c1ccc(F)cc1C(F)(F)F)C1CCN(c2nnc(-c3ccnn3C)c3ccccc23)CC1	inactive
COc1cc(F)c(F)c(Nc2ccc(I)cc2F)c1NS(=O)(=O)C1(C[C@H](O)CO)CC1	inactive
CC[C@@H](C)[C@H](NC(=O)[C@H](CC1CCCCC1)NC(=O)c1ccno1)C(=O)N1CCC2(CCc3ccccc32)CC1	inactive
CC(C)(N)C(=O)N[C@H](COCc1ccccc1)C(=O)N1CCC2(CC1)CN(S(C)(=O)=O)c1ccccc12	inactive
CCc1cc(Nc2nccc(-c3c(-c4ccc(OC)c(C(=O)Nc5c(F)cccc5F)c4)nc4ccccn34)n2)c(OC)cc1N1CCC(N2CCN(S(C)(=O)=O)CC2)CC1	inactive
COc1nc(-c2ccc3c(c2)OCO3)n(-c2ccc(NC(=O)CSc3ccccc3)cc2)n1	inactive
